Data on 14 molecules can be found in PubChem BioAssay.

Experiment [1] addresses Cell division control protein 42 homolog (Homo sapiens) (UniProt P60953). Briefly: inhibition of fluorescent GTP binding to constitutively active Cdc42 – biochemical, multiplex bead flow cytometry, Bodipy-FL-GTP, dose response (AID 1333). In general terms: In flow cytometry, cells or beads pass a laser one at a time.
Experiment [2] has the same target. Briefly: inhibition of fluorescent GTP binding to wildtype Cdc42 – biochemical, multiplex bead flow cytometry, Bodipy-FL-GTP, dose response (AID 1334;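 active = fitted half-maximal concentration within the tested range, moderate curve steepness, significant signal drop, and little compound fluorescence or bead-linkage interference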). The conditions noted are these: bead-based flow cytometry, Bodipy-FL-GTP binding to GST-Cdc42; at 100 µM (top of the series) unless noted.
Experiment [3] concerns the target GTPase HRas (Homo sapiens) (UniProt P01112). Description: Ras wt fluorescent GTP loading blockade – biochemical, wildtype, multiplex bead flow cytometry, dose response (AID 1335;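 active = fitted half-maximal concentration within 10 nM to 100 µM, steepness 0.5 to 2, significant signal drop, low assay interference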). Particulars: bead-based flow cytometry, Bodipy-GTP binding to GST-Ras; at 100 µM (top of the series) unless noted.
The test system of experiment [4] is Ras-related protein Rab-7a (dog), GTP binding. Description: blockers of fluorescent GTP binding to Rab7 – biochemical, wildtype, multiplex bead flow cytometry, dose response (AID 1336; call rule not given here).
Experiment [5] addresses Ras-related C3 botulinum toxin substrate 1 (Homo sapiens) (UniProt P63000). Briefly: inhibition of wildtype Rac1 nucleotide loading – biochemical, multiplex bead flow cytometry, dose response (AID 1340;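 active = dose curve with midpoint inside tested range, moderate steepness, plateau gap beyond fit error, low compound glow and bead-link interference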). The conditions noted are these: GST-Rac1 beads, Bodipy-FL-GTP binding; at 100 µM (top of the series) unless noted.
For experiment [6], the target named is GTPase HRas (Homo sapiens) (UniProt P01112). Briefly: blockade of GTP loading onto mutant Ras – biochemical, activated mutant, multiplex bead flow cytometry, dose response (AID 1341;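 active = dose-response curve with midpoint inside the tested range, moderate steepness, significant amplitude and little compound fluorescence or bead-attachment interference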;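 note: GST-tagged constitutively activated Ras mutant immobilized on beads and multiplexed with other GTPases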).

For part of these data: Measured potencies and affinities stand elsewhere. Calls of active or inactive are those of the source.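 Rule for the calls, unless noted: active = fitted half-maximal concentration within the tested dose range, moderate curve steepness, a statistically real signal drop, and little compound fluorescence or tag-binding interference; inactive = the rest.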

Sequence of GTPase HRas (Homo sapiens) (P01112 whole entry, looked up): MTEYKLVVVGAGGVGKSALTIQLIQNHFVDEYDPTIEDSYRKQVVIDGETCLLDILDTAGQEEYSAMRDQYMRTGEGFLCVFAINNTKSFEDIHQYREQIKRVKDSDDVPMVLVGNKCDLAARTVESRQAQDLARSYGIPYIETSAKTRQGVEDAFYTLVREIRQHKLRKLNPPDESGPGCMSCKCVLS
Sequence of Cell division control protein 42 homolog (Homo sapiens) (P60953 whole entry, looked up): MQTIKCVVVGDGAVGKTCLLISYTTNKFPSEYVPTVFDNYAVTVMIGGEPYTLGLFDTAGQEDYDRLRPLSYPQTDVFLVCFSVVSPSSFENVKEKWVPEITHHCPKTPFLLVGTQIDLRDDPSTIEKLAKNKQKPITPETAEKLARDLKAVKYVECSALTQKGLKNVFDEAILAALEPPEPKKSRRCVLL

`O=[N+]([O-])c1cc(Br)c(O)c(C=Nc2ccc(N3CCOCC3)cc2)c1`: the molecule was classed as inactive in experiment [1], in experiment [4] and in experiment [6]. In experiment [2], this molecule registered a fluorescence, percent of control (lower = inhibition) of 30.7%. In addition, the GTP binding, percent of control in experiment [3] is 79.8%. In experiment [5], this molecule had a GTP binding signal, raw median fluorescence (lower = inhibition) (MCF (arbitrary fluorescence units)) of 218.
On to `COc1ccc(OCc2c(C)cccc2C)c(C(=O)O)c1`, for which the molecule was called inactive in experiment [1], in experiment [4] and in experiment [6]. Moreover, in experiment [2], the fluorescence, percent of control (lower = inhibition) turned out to be 58.3%. The same molecule showed a GTP binding, percent of control in experiment [3] of 203%. In experiment [5], the GTP binding signal, raw median fluorescence (lower = inhibition) (MCF (arbitrary fluorescence units)) amounted to 55.
For `Cn1c(N/N=C/c2ccccc2)nc2sc3c(c2c1=O)CCC3`, the result in experiment [1], in experiment [4] and in experiment [6] was inactive. Moreover, the fluorescence, percent of control (lower = inhibition) in experiment [2] is 71.9%. The molecule also returned a GTP binding, percent of control in experiment [3] of 117%. This molecule also returned a GTP binding signal, raw median fluorescence (lower = inhibition) (MCF (arbitrary fluorescence units)) in experiment [5] of 123.
For the molecule `O=C(Cn1nc2ccccc2n1)N/N=C/c1cc([N+](=O)[O-])ccc1O`, the outcome in experiment [1], in experiment [4] and in experiment [6] was inactive. Also, in experiment [2], the fluorescence, percent of control (lower = inhibition) is 23.8%. In experiment [3], this molecule came in with a GTP binding, percent of control of 54.9%. For the same molecule, the GTP binding signal, raw median fluorescence (lower = inhibition) (MCF (arbitrary fluorescence units)) in experiment [5] was 109.
Regarding `COc1ccc(S(=O)(=O)n2oc(=O)cc2-c2ccccc2)cc1`, the outcome in experiment [1], in experiment [4] and in experiment [6] was inactive. Moreover, the fluorescence, percent of control (lower = inhibition) in experiment [2] was determined as 42.2%. The molecule further gave a GTP binding, percent of control in experiment [3] of 90.8%. The same molecule had a GTP binding signal, raw median fluorescence (lower = inhibition) (MCF (arbitrary fluorescence units)) in experiment [5] of 248.
Consider `COc1ccc(OCCN2C(=O)c3ccccc3C2=O)cc1`, for which the molecule was called inactive in experiment [1], in experiment [4] and in experiment [6]. The same molecule registered a fluorescence, percent of control (lower = inhibition) in experiment [2] of 35.6%. Moreover, the GTP binding, percent of control in experiment [3] came out at 81.5%. The GTP binding signal, raw median fluorescence (lower = inhibition) (MCF (arbitrary fluorescence units)) in experiment [5] stood at 240.
As to `Cc1ccc(OCc2ccc(C(=O)Nc3nc4ccccc4n3Cc3ccccc3)o2)c([N+](=O)[O-])c1`, the outcome in experiment [1], in experiment [4] and in experiment [6] was inactive. The same molecule showed a fluorescence, percent of control (lower = inhibition) in experiment [2] of 48.5%. In experiment [3], this molecule gave a GTP binding, percent of control of 60.3%. Moreover, the GTP binding signal, raw median fluorescence (lower = inhibition) (MCF (arbitrary fluorescence units)) in experiment [5] stood at 193.
For the molecule `Cc1cc(C(=O)O)sc1CNc1ccc(Cl)cc1`, the result in experiment [1], in experiment [4] and in experiment [6] was inactive. Further, in experiment [2], the fluorescence, percent of control (lower = inhibition) came out at 63.1%. This molecule also displayed a GTP binding, percent of control in experiment [3] of 88.6%. Moreover, in experiment [5], the GTP binding signal, raw median fluorescence (lower = inhibition) (MCF (arbitrary fluorescence units)) is 34.7.
Regarding `Cc1cccn2c(=O)c(/C=C3\SC(=S)N(CC(C)C)C3=O)c(NCCCOC(C)C)nc12`, the result in experiment [1], in experiment [4] and in experiment [6] was inactive. Besides, the fluorescence, percent of control (lower = inhibition) in experiment [2] came out at 58.1%. In experiment [3], this molecule yielded a GTP binding, percent of control of 191%. Further, in experiment [5], the GTP binding signal, raw median fluorescence (lower = inhibition) (MCF (arbitrary fluorescence units)) is 209.
As for `CCCCn1c(SCC(=O)c2ccccc2)nc2c1c(=O)[nH]c(=O)n2C`, the call in experiment [1], in experiment [4] and in experiment [6] was inactive. The fluorescence, percent of control (lower = inhibition) in experiment [2] amounted to 48.7%. The molecule further came in with a GTP binding, percent of control in experiment [3] of 61.3%. The molecule further came in with a GTP binding signal, raw median fluorescence (lower = inhibition) (MCF (arbitrary fluorescence units)) in experiment [5] of 197.
For the molecule `O=C(O)COc1ccccc1/C=N/NC(=O)c1cccc(S(=O)(=O)Nc2cccc(Cl)c2)c1`, the call in experiment [1], in experiment [4] and in experiment [6] was inactive. The molecule also had a fluorescence, percent of control (lower = inhibition) in experiment [2] of 36.3%. Further, the GTP binding, percent of control in experiment [3] is 79.8%. Also, in experiment [5], the GTP binding signal, raw median fluorescence (lower = inhibition) (MCF (arbitrary fluorescence units)) is 124.
On to `Nc1ccc(-c2cn3cccnc3n2)cc1`, for which the result in experiment [1], in experiment [4] and in experiment [6] was inactive. Moreover, the fluorescence, percent of control (lower = inhibition) in experiment [2] was determined as 40.9%. Besides, in experiment [3], the GTP binding, percent of control stood at 88.5%. Besides, the GTP binding signal, raw median fluorescence (lower = inhibition) (MCF (arbitrary fluorescence units)) in experiment [5] turned out to be 287.
On to `CCOC(=O)c1c2c3c(cccc3[nH]c1=O)C(=O)c1ccccc1-2`, for which the molecule was called inactive in experiment [1], in experiment [4] and in experiment [6]. In experiment [2], the fluorescence, percent of control (lower = inhibition) stood at 35.5%. Moreover, the GTP binding, percent of control in experiment [3] is 77.9%. In experiment [5], this molecule returned a GTP binding signal, raw median fluorescence (lower = inhibition) (MCF (arbitrary fluorescence units)) of 176.
Consider `Cn1c(/C(C#N)=C/c2ccncc2)nc2ccccc21`, for which the result in experiment [1], in experiment [4] and in experiment [6] was inactive. Moreover, in experiment [2], the fluorescence, percent of control (lower = inhibition) was found to be 36.7%. The GTP binding, percent of control in experiment [3] amounted to 87.2%. Besides, the GTP binding signal, raw median fluorescence (lower = inhibition) (MCF (arbitrary fluorescence units)) in experiment [5] came to 266.
